# According to PubChem BioAssay AID2685 (National Center for Advancing Translational Sciences (NCATS), 2010):
# In all, about 320,000 compounds went through this assay and about 2,100 (0.66%) were called active. Inconclusive results (about 53%) are left out. The sample holds actives, similar compounds and a random draw of the others, so the mix is not that of the screen. The call rests on the fitted dose curve; in most records, active means well fitted inhibition curve with a large enough effect in the signal ratio, with a control signal flat (not every such curve was filed as active); inconclusive means small, poorly fitted or top-dose-only effect, or effect the other way, or a change in a side signal; inactive means flat fitted curve, though single readings scatter; the % refers to the signal ratio.
# Assay: qHTS Assay for Lipid Storage Modulators in Drosophila S3 Cells;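 on cell number change: cells counted by Cell Tracker Red CMTPX staining in the red channel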; on lipid storage change, negative = inhibition: on the % scale 0 is the no-effect control and ±100 the full control effect
# Conditions: BODIPY lipid droplet fluorescence, 18-24 h, cells fed with added oleic acid; cell number change: measured here: cell count max response; series mostly up to 46.1 µM; lipid storage change, negative = inhibition: at the top concentration
# Method in brief: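 Laser-scanning cytometry quantifies lipid droplet accumulation (500–530 nm total intensity; droplet/cell object ratio) in oleic acid-fed (400 uM added) Drosophila S3 cells treated with a concentration series. 20 uM Triacsin C defined 100% inhibition.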
# Potency means the concentration at half of the fitted maximal effect.
Structure (SMILES),Potency,cell number change [%],"lipid storage change, negative = inhibition",outcome
CCOc1ccc(C2c3[nH]c4ccccc4c3C[C@H]3C(=O)N(C4CC4)CC(=O)N23)cc1OC (stereo partly drawn),,5.07,9.36% (inactive),
COc1cc(F)c(C2=CC(=O)C[C@H](c3ccc(F)cc3)C2)cc1F,0.731 µM (active),-1.88,,
CCOc1ccccc1C(=O)Nc1ccc2nc3n(c(=O)c2c1)CCCCC3,1.64 µM (active),-27.2,,
CN(C)c1ccc(C=NCCC2(O)CCOC(C)(C)C2)cc1 (stereo not drawn),,2.42,6.27% (inactive),
C=CCC(Nc1ccccc1)c1ccc(OC)c(OC)c1 (stereo not drawn),,7.9,16.3% (inactive),
CN(C)S(=O)(=O)c1ccc2c(c1)nc(CCC(=O)NCc1ccc(Cl)cc1)n2C,,-1.78,-6.65% [at 9.22 µM] (inactive),
N#C/C(=C/c1ccc(C(=O)O)cc1)C(=O)Nc1ccccc1,,,-13.8% (inactive),
CC(C)NCCOCCSc1ccc(Cl)cc1,20.6 µM (active),-7.67,,
COC(=O)C1(C(C[N+](=O)[O-])c2ccco2)C(=O)NCC1c1ccccc1 (stereo not drawn),,,,inactive
CCOC(=O)C1(Cc2cccc(Cl)c2)CCCN(C(=O)c2cc(C)n(C)n2)C1 (stereo not drawn),,17.5,-16% (inactive),
Cc1ccccc1CN(C)C(C)C(=O)NCc1ccccc1 (stereo not drawn),,16.8,7.5% (inactive),
O=C(CC(Sc1ccc(Br)cc1)C(=O)O)c1ccc(F)cc1 (stereo not drawn),,-1.05,-0.707% (inactive),
COc1ccc(C(=O)NCCc2c[nH]c3ccccc23)cc1OC,,-1.75,18% (inactive),
CCOC1=C/C(=C/c2c(N)n3nc(CC(=O)N4CCCC4)sc3nc2=O)C=CC1=O,,-5.2,,inactive
COc1cccc(/C=C/C(=O)OCC(=O)Nc2cc(C(F)(F)F)ccc2Cl)c1,,1.22,12.8% (inactive),
O=C(Nc1ccc(F)cc1)c1cc(Cl)sc1Cl,,-1.56,5.17% (inactive),
CCCCn1c(SCC(=O)N2CCc3ccccc32)nnc1-c1ccncc1,,-7.69,-8.27% (inactive),
Cc1ccccc1NC(=O)NC1(C(=O)NCCCN2CCOCC2)CCCCC1,,-17.7,-7.96% (inactive),
COc1ccc(S(=O)(=O)N2CCC(C(=O)NCCc3ccccc3)CC2)cc1,,20.5,4.73% (inactive),
Cc1ccc(CNC(=O)CCNS(=O)(=O)c2ccc(C)cc2)cc1,,-14.3,0.234% (inactive),
CC(C)(C)NC(=O)CN(C(=O)C(=O)Nc1ccc2c(c1)OCCO2)C(C)(C)C,,-1.34,-0.996% (inactive),
Cc1ccc(NC(=O)c2ccccc2NS(=O)(=O)c2ccc(Cl)s2)cc1S(=O)(=O)N1CCOCC1,,11.6,9.85% (inactive),
O=C(C#Cc1ccccc1)Nc1cccc(F)c1,1.16 µM (active),-19.6,,
O=c1c2cnn(-c3ccccc3)c2ncn1Cc1ccccn1,,26.2,9.36% (inactive),

Structure (SMILES),Potency,cell number change [%],"lipid storage change, negative = inhibition",outcome
CCCCNC(=O)/C(C#N)=C/c1cccnc1,20.6 µM (active),,,
CC1(C)CC(O)C(C)(C)N1O (stereo not drawn),,0.759,-10.4% (inactive),
COc1ccccc1NC(=O)Nc1c(C)nn(C)c1C,,22.1,4.48% (inactive),
CC(Sc1cnccn1)C(=O)O (stereo not drawn),,-4.62,-23.4% (inactive),
CC(CNC(=O)CN1C(=O)NC2(CCCCC2C)C1=O)c1ccccc1 (stereo not drawn),,-0.107,16.9% (inactive),
OCC1(CCc2ccccc2)CCN(Cc2cnc(N3CCCC3)s2)CC1,,-1.4,-4.43% (inactive),
Cc1cc(NC(=O)CCC(=O)N(CC(=O)NCC2CCCO2)c2ccc3c(c2)OCCO3)no1 (stereo not drawn),,10.4,1.58% (inactive),
C=C(C)Cn1c(CN(C)Cc2ccccc2)nc2c1c(=O)n(C)c(=O)n2C,0.92 µM (active),-21.1,,
O=C(O)c1c2c(nc3ccc(F)cc13)CCC2,,-14.4,-2.17% (inactive),
CC(C)C(NC(=O)c1ccco1)C(=O)NCc1ccc(C(=O)O)cc1 (stereo not drawn),6.51 µM (active),-31.6,,
CC(C)N1CCc2c(sc(NC(=O)c3ccc(S(=O)(=O)N4CCOCC4)cc3)c2C(N)=O)C1,,0.268,-5.59% (inactive),
COc1ccc(C2c3[nH]c4ccccc4c3CCN2Cc2cccn2-c2ncccn2)cc1C (stereo not drawn),16.4 µM (active),-1.91,,
O=C(O)c1ccc(S(=O)(=O)/N=C2\C=C(Nc3ccccc3F)C(=O)c3ccccc32)cc1,6.51 µM (active),2.14,,
CCOC(=O)c1ccc(CNC(=O)C(Cc2c[nH]c3ccccc23)NC(C)=O)o1 (stereo not drawn),,,,inactive
COc1ccccc1NC(=O)Nc1ccc(Br)cn1,,-23.3,21.8% (inactive),
Cc1cccc(NC(=O)Cn2c(=O)n(CCC(=O)NC3CCCC3)c(=O)c3ccccc32)c1,,,,inactive
CCCC1(C(=O)OCC)NC(c2ccc(O)cc2)C2C(=O)N(c3ccc4c(c3)OCCO4)C(=O)C21 (stereo not drawn),18.4 µM (active),,,
COc1ccc(CNc2nc3ccccc3n2Cc2ccc(Cl)cc2)cc1OC,,-0.354,-0.203% (inactive),
O=C(COC(=O)/C=C/c1ccccc1)NCc1ccccc1Cl,,,0.13% (inactive),
CCCCn1c(-c2cccc3ccccc23)nc2cc3[nH]c(=O)c(C(C)C)nc3cc21,20.6 µM (active),-23,,
O=c1c(Cc2ccc(Cl)cc2)c(O)ccn1Cc1cccs1,,1.85,-8.38% (inactive),
C[C@H](NC(=O)Nc1cccc(C(F)(F)F)c1)C(=O)O,,14.7,3.6% (inactive),
COc1ccc2c(c1)[C@H]1[C@H](CO2)[C@H](c2ccccc2)[C@]2(C)C(=O)Nc3ccccc3C(=O)N12,,-2.57,7.61% (inactive),
NNC(=O)/C(=C\c1ccc(Br)cc1)NC(=O)c1cccs1,,2.9,0.151% (inactive),

Structure (SMILES),Potency,cell number change [%],"lipid storage change, negative = inhibition",outcome
O=C(NCc1cccnc1)C1CCCN(Cc2cnn(-c3ccccc3)c2-n2cccc2)C1 (stereo not drawn),,-3.38,0.331% (inactive),
O=C(NC1CC1)c1ccc(S(=O)(=O)NCC2CCCCC2)cc1,,6.17,1.43% (inactive),
COc1ccc(CNC(=O)CCNS(=O)(=O)c2ccc3c(c2)oc(=O)n3C)cc1,,,-3.68% (inactive),
Cn1c(Sc2ccc(C(=O)O)cc2[N+](=O)[O-])nnc1-c1ccccc1,,9.56,4.13% (inactive),
COc1ccccc1/C=C/C(=O)Nc1cccnc1,5.8 µM (active),-14.6,,
COc1cc(NC(=S)N(C)CCC#N)c(OC)cc1Cl,,-2.16,6.78% (inactive),
Cc1cc(C(=O)N2CCN(S(=O)(=O)c3ccccc3)CC2)c(C)o1,,15.7,21.7% (inactive),
O=C(O)CN1C(=O)C(=O)N(Cc2ccccc2F)C1=O,,9.39,,inactive
COc1ccc(Cc2nc3ccc(C(=O)NC(C)c4cn(C)nc4C)cc3o2)cc1 (stereo not drawn),,-22.9,,inactive
CC(C)CC(NC(=O)c1ccccc1)C(=O)OCC(=O)Nc1ccc(Br)cn1 (stereo not drawn),,,,inactive
CC(NC(=O)c1ccc(S(=O)(=O)Nc2ccccc2)cc1)c1ccc(S(N)(=O)=O)cc1 (stereo not drawn),,2.41,11.1% (inactive),
CC(C)NC(=O)c1ccc(OC2CSC2)cc1,,2.39,-7.18% (inactive),
COCCN1C(=O)N[C@H](c2cccc(C(F)(F)F)c2)C(C(=O)OC)=C1C,,3.4,-4.45% (inactive),
O=C(O)C1CCN(C(=O)c2ccccc2Cl)CC1,18.4 µM (active),6.2,,
COc1cccc(N2C(=NC(=O)CCC3CCCC3)SC3CS(=O)(=O)CC32)c1 (stereo not drawn),11.6 µM (active),4.89,,
COc1ccc(NC(=O)CN2CCCN(S(=O)(=O)c3ccc(F)cc3)CC2)c(OC)c1,,0.557,0.193% (inactive),
O=C(O)c1cccc(Oc2ccccc2[N+](=O)[O-])c1,,-2.25,9.92% (inactive),
CCN(C(=O)CN1CCCCC1)c1c(N)n(Cc2ccccc2)c(=O)[nH]c1=O,,1.16,-1.92% (inactive),
CC12CCC(=O)C=C1CCC1C2C(=O)CC2(C)C1CCC2(O)C(=O)CO (stereo not drawn),16.4 µM (active),-13.5,,
Cc1cccc(-c2noc(CN(C(=O)C34CC5CC(CC(C5)C3)C4)C(C)C)n2)c1,,15.9,,inactive
CC(=O)C1=C(O)C(=O)N(Cc2ccccc2)C1c1ccc(F)cc1 (stereo not drawn),,-7.48,11.4% (inactive),
CC(=O)Nc1ccc(NC(=O)Cn2c(=O)n(-c3ccc(C)cc3)c(=O)c3oc4ccccc4c32)cc1,,-4.98,,inactive
Cc1cccc(-n2cc(-c3ccccc3)c3c(N4CCOCC4)ncnc32)c1,,18.2,8.58% (inactive),
O=C(c1ccc(C(F)(F)F)cc1)N1CCN(S(=O)(=O)c2ccc3c(c2)OCCCO3)CC1,,3.78,16.3% (inactive),

Structure (SMILES),Potency,cell number change [%],"lipid storage change, negative = inhibition",outcome
COc1cccc(NC(=O)COc2ccc3c(c2)CCC3)c1,,,,inactive
COc1ccc(-n2c(=O)c(CCC(=O)N3CCN(c4ccccc4O)CC3)nc3ccccc32)cc1,,-25.6,,inactive
CCOc1ccc(S(=O)(=O)N2CCC(C(=O)N3CCc4ccccc4C3)CC2)cc1,7.31 µM (active),-23.3,,
COc1cccc(-c2nc(CS(=O)(=O)CC(=O)NCc3ccccc3)c(C)o2)c1,,1.69,29.1% (inactive),
COC(=O)c1sc(NC(=O)C2c3ccccc3Oc3ccccc32)c(C(=O)OC)c1C,,5.22,-0.563% (inactive),
N=c1c(C(=O)NCc2ccccc2)cc2c(=O)n3ccccc3nc2n1CCCN1CCOCC1,,-5.03,8.53% (inactive),
CSc1nnc(N2C(=O)C(O)=C(C(=O)c3ccco3)C2c2cccc(Cl)c2)s1 (stereo not drawn),,,-16.9% (inactive),
Cc1ccc(NC(=O)c2ccccc2OCc2c(C)noc2C)cc1S(=O)(=O)N(C)C,,-11.7,,inactive
CC(C)(Oc1ccc(CCNC(=O)c2ccc(-c3ccccc3)o2)cc1)C(=O)O,,7.48,-18.4% (inactive),
CCOc1cc2[nH]c(=O)n(CCc3ccc(OC)c(OC)c3)c(=O)c2cc1OCC,,0.389,10.7% (inactive),
O=C1CSC(c2cccnc2)N1c1ccc(Cl)cc1 (stereo not drawn),,-17.2,,inactive
O=C(Cn1nnc2ccccc21)OCC(=O)c1ccccc1,,-10.5,-10% (inactive),
Cc1ccc(N/C(CSC(N)=O)=N/S(=O)(=O)c2ccccc2)cc1,16.4 µM (active),,,
Cc1ccc(N2CCN(S(=O)(=O)c3cccs3)CC2C)cc1 (stereo not drawn),3.66 µM (active),-24.3,,
COc1cccc(CNC(=O)C2(C)Oc3ccccc3NC2=O)c1 (stereo not drawn),23.1 µM (active),10.7,,
CCOC(=O)C1(CC2CC2)CCN(C(=O)c2ocnc2C)CC1,,-6.88,-7.18% (inactive),
FC(F)(F)c1cccc(NC(=S)NC2CCCC2)c1,18.4 µM (active),-29.3,,
CCOC(=O)Cc1csc(SCC(=O)Nc2cccc(Cl)c2)n1,,13.5,-3.77% (inactive),
O=C(CSC1=NS(=O)(=O)c2cc(Cl)ccc2N1)Nc1ccccc1F,,0.0379,1.27% (inactive),
CC(=O)N(C)c1ccc(NC(=O)c2ccco2)cc1,,-3.91,-5.89% (inactive),
O=C(NCCc1ccc(Cl)cc1)c1ccc(CS(=O)Cc2ccc(Cl)cc2)o1 (stereo not drawn),,,,inactive
